# Screens deposited in PubChem by Broad Institute.
# PfHsp40 yeast: rescue of PfHsp40-mediated yeast toxicity. hit rate 0.68% among 340,000. AID 504582. S. cerevisiae expressing PfHsp40, growth rescue, ATP luminescence. growth rescue, % at 12.5 µM; in the data active = growth rescue above about 28%, passing the limit was not always enough;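 note: yeast W303a lacking pdr1 and pdr3 grown in galactose medium; growth measured after three days at 30 °C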
# Y pestis TopoI: Y. pestis Topo-I inhibition via cleavage products; hit rate 0.064% among 360,000; Y. pestis Topo-I cleavage product accumulation, plate reader; activity, % at 10 µM; AID 504884; in the data active = activity above about 50%, passing the limit was not always enough
# FadD28 binding: blocks FadD28 binding to the bisubstrate probe; fluorescence polarization; hit rate 0.22% among 360,000; inhibition, % at 12.5 µM; in the data active = inhibition above about 8.5%, passing the limit was not always enough
# PrP UTR inh: inhibition of PrP 5' UTR reporter expression; inhibition, % (concentration not given with the values); cell-based PrP 5' UTR mRNA reporter, plate reader; hit rate 0.35% among 340,000; in the data active = inhibition above about 52%; note: 0 = median of the neutral control wells
# Mtb BioA inh: BioA (M. tuberculosis) enzyme inhibition; purified M. tuberculosis BioA enzyme, plate reader; inhibition, % at 9.99 µM; hit rate 0.096% among 360,000; AID 602481; in the data active = inhibition above about 40%
# The depositor's hits bear a star; ? = inconclusive; nt = no result shown. Only some compounds are listed: those with a hit (about 1.1% of all), similar ones and a draw of the others.
SMILES,PfHsp40 yeast,Y pestis TopoI,FadD28 binding,PrP UTR inh,Mtb BioA inh
O=C(Nc1cc(S(=O)(=O)N2CCOCC2)ccc1Cl)C(=O)c1c(-c2ccccc2)cc2ccccn12,66*,22,-4,-16,-2
CN(C)c1ccc(-n2cccc2/C=C/[N+](=O)[O-])cc1,230*,-6,1,-2,nt
Cc1cccc(Nc2nc(N)c([N+](=O)[O-])c(N3CCCC(C)C3)n2)c1 (configuration not stated),166*,27,-6,-18,nt
Cc1cc(C)c2sc(NNC(=O)c3ccc(S(=O)(=O)N4CCc5ccccc5C4)cc3)nc2c1,364*,28,0,23,-1
O=C(N/N=C/c1ccc[nH]1)c1sc2ccccc2c1Cl,498*,11,-4,-24,2
Cc1cccc(C(=O)NC(=S)NCc2ccccc2)c1,19,10,-1,-38,0
Cc1cc(C(=O)NNC(=O)c2ccc(Cl)cc2)c2ccccc2n1,65*,2,0,-19,0
Cn1c(=O)[nH]c(=O)c2c1nc(N1CCNCC1)n2Cc1ccccc1Cl,-1,-5,-2,-9,0
Cn1c(=O)[nH]c(=O)c2c1nc(N1CCCCCC1)n2Cc1cccc2ccccc12,-1,63*,-1,-5,nt
CC(=O)N1[C@@H]2c3ccc(-c4ccccc4)c(=O)n3C[C@H]1[C@H](CO)[C@H]2C(=O)NCC1CC1,nt,nt,nt,nt,-1
O=C1C(=O)N(CCCN2CCOCC2)C(c2ccc(F)cc2)/C1=C(/O)c1ccccc1 (configuration not stated),63*,0,-3,-22,0
CC(C)CC#Cc1ccc2c(c1)O[C@@H](CN(C)C(=O)C1CCOCC1)[C@H](C)CN([C@H](C)CO)S2(=O)=O,nt,nt,nt,nt,-3
COC(=O)C[C@@H]1CC[C@H]2[C@@H](COc3ccc(NC(=O)C4CCOCC4)cc3C(=O)N2C)O1,nt,nt,nt,nt,0
COc1ccc(NC(=O)N(C)C[C@@H]2OCCCC[C@H](C)Oc3ccc(NS(C)(=O)=O)cc3C(=O)N([C@@H](C)CO)C[C@@H]2C)cc1,nt,nt,nt,nt,2
Cc1ccc(NC(=O)Nc2sc(=S)n(C)c2C)cc1,0,-10,11*,-24,0
CCNC(=O)C[C@@H]1CC[C@H](NC(=O)C2CCOCC2)[C@H](CO)O1,nt,nt,nt,nt,6
CN(C)S(=O)(=O)c1cccc(NC(=S)NNC(=O)c2cc3ccccc3cc2O)c1,219*,-1,?,-13,-1
Cc1c(C(=O)N(Cc2ccccc2)Cc2cccs2)cnn1-c1ccc(Cl)cc1,117*,2,0,-38,3
CCc1ccc(CN(C)C(=O)c2cc(COc3cccc(C(F)(F)F)c3)on2)nc1,112*,10,-2,-2,2
O=C(O)c1[nH]c2ccccc2c1C(c1cc(Br)ccc1O)c1c(C(=O)O)[nH]c2ccccc12,18,-7,35*,-7,1
C[C@H](CO)N1C[C@H](C)[C@H](CN(C)C(=O)Nc2ccccc2)Oc2ccc(N(C)C)cc2C1=O,nt,nt,nt,nt,-1
CN(C(=O)COC(=O)C1=COCCO1)C1(C#N)CCCCC1,0,-1,-1,-5,-4
COC(=O)Cc1cc(=O)n(-c2ccccc2)[nH]1,51*,4,1,-11,nt
Cc1ccc2oc(-c3ccccc3)c(C(=O)O)c(=O)c2c1,444*,-15,-4,-106,1
COC(=O)C[C@@H]1CC[C@H]2[C@H](COc3ccc(NS(=O)(=O)c4ccccc4Cl)cc3C(=O)N2C)O1,nt,nt,nt,nt,-2
SMILES,PfHsp40 yeast,Y pestis TopoI,FadD28 binding,PrP UTR inh,Mtb BioA inh
COc1ccc(C(=O)N2CC(=O)Nc3ccccc32)cc1S(=O)(=O)N1CCOCC1,-2,1,-4,nt,-1
COc1ccc(NC(=O)N(C)C[C@H]2Oc3ccc(NC(=O)C4CCCCC4)cc3CC(=O)N([C@@H](C)CO)C[C@@H]2C)cc1,nt,nt,nt,nt,0
O=S(=O)(N1CCCCC1)n1nnc2ccccc21,39*,4,-3,-37,-2
COc1cc2c(c(OC)c1OC)-c1ccc(OC)c(=O)cc1C(NC(C)=O)CC2 (configuration not stated),-1,-5,-4,63*,0
COc1cccc(CNC(=O)CSc2ccc(-c3ccccn3)nn2)c1,357*,3,-2,2,nt
CCNC(=O)CN(c1ccc(Oc2ccccc2)cc1)S(=O)(=O)c1ccccc1,60*,44,-2,0,0
CC/C(=N\Nc1ccc([N+](=O)[O-])cc1)c1ccccc1,430*,-10,-3,-6,nt
O=C(N/N=C/C(Cl)=C/c1ccccc1)c1cnccn1,-1,-10,1,-10,22
COc1ccc2nc(N3C(=O)CNC3=S)sc2c1,32*,-7,-2,-56,0
COC(=O)Nc1ccc(S(=O)(=O)NNC(=O)c2c(O)c3ccccc3[nH]c2=O)cc1,52*,2,nt,-45,-1
COc1ccc(CN2CCN(C(c3ccc(F)cc3)c3ccc(F)cc3)CC2)c(OC)c1OC,39*,14,-4,-2,1
COc1ccc(C(=O)NCc2cccnc2)cc1OC,0,0,-1,-22,0
Cc1cccc(N2C(=O)C(Oc3ccc(Cl)cc3Cl)C2C=O)c1C (configuration not stated),280*,-1,0,-17,nt
Cc1cc(S(=O)(=O)c2ccc(Cl)cc2)nc(S(=O)(=O)c2ccc(Cl)cc2)c1C#N,nt,1,-5,nt,-1
COc1ccccc1-c1cn(CC[C@H]2CC[C@@H](NC(=O)C3CCOCC3)[C@@H](CO)O2)nn1,nt,nt,nt,nt,2
CCNC(=O)Nc1ccc2c(c1)C(=O)N(C)[C@H]1CC[C@H](CC(=O)NCC3CCCCC3)O[C@H]1CO2,nt,nt,nt,nt,-4
CCOC(=O)c1sc2nc(CC(=O)OC)nc(NCCN3CCOCC3)c2c1C,1,8,-1,-25,-1
O=S(=O)(O)c1cc(Cl)cc(N=Nc2ccc(O)cc2O)c1O,58*,-18,34*,-8,nt
COc1ccc(C(=O)NCCc2c[nH]c3ccccc23)cc1S(=O)(=O)N1CCCCC1C (configuration not stated),2,16,62*,-11,6
Cc1ccc(S(=O)(=O)/N=C(\N)Nc2nc(C)c3cc(C)ccc3n2)cc1,0,58*,-5,-8,-1
FC(F)(F)c1cccc(N2CCc3cn[nH]c32)c1,292*,-2,0,-45,-1
C[C@@H]1CCCCO[C@@H](CN(C)C(=O)CCCN(C)C)[C@H](C)CN([C@H](C)CO)C(=O)c2cc(NC(=O)c3ccccc3)ccc2O1,nt,nt,nt,nt,-2
COC(=O)[C@@H]1[C@@H](CO)[C@@H]2Cn3c(cccc3=O)[C@@H]2N1C(=O)C1CCC1,nt,nt,nt,nt,1
Cc1ccc(C)n1-c1sccc1C(=O)O,2,-19,21*,-5,-4
COc1cccc(NC(=O)Nc2ccc3c(c2)C(=O)N(C)[C@@H]2CC[C@@H](CC(=O)O)O[C@H]2CO3)c1,nt,nt,nt,nt,-6
COC(=O)C1=C(C)OC(N)=C(C#N)C1c1c(C)nn(C)c1C (configuration not stated),68*,0,-4,-36,0
C[C@H]1CN([C@@H](C)CO)C(=O)Cc2cc(NS(=O)(=O)c3ccccc3)ccc2O[C@H]1CN(C)Cc1ccc2c(c1)OCO2,nt,nt,nt,nt,2
